# In the library only some 1.5% were active in any assay of this set; here they are far more common.
# RAD52 inh: RAD52 DNA annealing inhibitors, primary screen, biochemical, FRET, single point, set 2; recombinant RAD52 DNA annealing, FRET fluorescence; inhibition, % at 18.7 µM; 360,000 tested, 0.46% active; AID 651710, 2012;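 active means every replicate showing at least 50% inhibition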
# RAD54 branch: inhibitors of human RAD54 branch migration, primary screen, biochemical, fluorescence, single point; DNA repair and recombination protein RAD54-like (Homo sapiens), Q92698; RAD54 Holliday junction branch migration, FAM/BHQ fluorescence; 360,000 tested, 0.14% active; AID 602329, 2012; inhibition, % at 10.4 µM;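 active means mean normalized replicate activity at least 40 and at least half of replicates scoring 40 or more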;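 further: 0% = median of neutral control wells and 100% = median of positive control wells; inhibitors cause a drop in the FAM fluorescence signal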
# miR122 inh: miR-122 Renilla sensor signal increase in Huh7, primary screen, miR-122 inhibitor project, cell-based, single point, plate reader; Huh7 miR-122 Renilla luciferase sensor, 48 h; neutral wells = 0, positive control = 100; AID 602342, 2012; 340,000 tested, 0.3% active; activation (reporter increase), % at 12.5 µM;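 active means mean replicate activation score at least 90 and every replicate individually at or above 90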;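 further: higher luciferase means less miR-122 activity so hits act as miR-122 inhibitors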
# NRP1-CendR mod: modulators of CendR peptide binding to NRP-1, primary screen, biochemical, fluorescence polarization, uHTS. FAM-RPARPAR peptide binding to NRP-1. 360,000 tested, 0.85% active. inhibition, % at 25 µM. AID 602438, 2012. Neuropilin-1 (Homo sapiens), O14786;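 active means inhibition or corrected inhibition above about 18%, plus a signal ratio from 0.5 to 1.5, limit read from the data, passing the limit was not always enough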
# Target sequence (O14786 whole entry, looked up): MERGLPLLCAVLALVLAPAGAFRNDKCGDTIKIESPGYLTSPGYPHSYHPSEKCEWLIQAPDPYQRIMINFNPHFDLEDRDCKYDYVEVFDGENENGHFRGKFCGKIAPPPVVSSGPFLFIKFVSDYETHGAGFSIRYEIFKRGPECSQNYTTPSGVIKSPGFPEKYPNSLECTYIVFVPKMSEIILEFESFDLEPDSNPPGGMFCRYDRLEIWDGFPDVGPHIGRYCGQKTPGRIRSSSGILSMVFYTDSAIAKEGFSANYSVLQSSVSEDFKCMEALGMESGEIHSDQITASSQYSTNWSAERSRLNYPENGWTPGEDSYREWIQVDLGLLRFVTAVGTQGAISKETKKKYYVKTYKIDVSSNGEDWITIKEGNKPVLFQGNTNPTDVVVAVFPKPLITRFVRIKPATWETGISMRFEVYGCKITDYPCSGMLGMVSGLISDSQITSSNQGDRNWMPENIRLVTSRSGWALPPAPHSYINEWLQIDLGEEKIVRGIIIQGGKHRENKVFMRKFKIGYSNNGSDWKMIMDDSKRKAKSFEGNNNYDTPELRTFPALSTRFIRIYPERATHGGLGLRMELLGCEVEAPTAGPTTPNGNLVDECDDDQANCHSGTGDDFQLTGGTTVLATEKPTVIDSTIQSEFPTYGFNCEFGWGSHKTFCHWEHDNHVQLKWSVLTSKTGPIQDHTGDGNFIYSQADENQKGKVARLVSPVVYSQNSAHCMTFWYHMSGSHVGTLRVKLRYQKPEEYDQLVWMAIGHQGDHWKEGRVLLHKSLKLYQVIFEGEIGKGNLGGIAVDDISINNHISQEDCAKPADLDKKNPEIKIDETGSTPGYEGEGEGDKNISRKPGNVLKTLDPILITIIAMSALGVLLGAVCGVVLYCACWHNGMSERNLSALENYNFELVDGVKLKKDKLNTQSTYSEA
# Glyco luc inh: increase of ERlucT glycosylation luciferase signal, primary screen, N-linked glycosylation inhibitor project, D54 ERlucT cells, luminescence, set 2; 360,000 tested, 0.23% active; D54 ERlucT glycosylation luciferase reporter, 24 h; percent of 100 nM tunicamycin response; reporter increase, % at 12.5 µM;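 active means mean luciferase reporter signal, scaled so untreated is 0 and the glycosylation-blocking control 100, at or above a set limit in every replicate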;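 further: luciferase carries N-glycosylation sites so blocking glycosylation raises the light; 0% = median of neutral control wells and 100% = median of 100 nM tunicamycin wells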
# FID counter: compounds displacing fluorescent DNA intercalator, primary screen, artefact control for HCV NS3 helicase inhibitor project, biochemical, FID fluorescence | inhibition, % at 7.9 µM | AID 1845, 2009 | 290,000 tested, 0.17% active | DNA fluorescent intercalator displacement; in the data active means inhibition above about 37%;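 further: 0% = vehicle and 100% = reference compound; higher means more ethidium bromide displaced from hairpin DNA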
# RAD52 DNA ctr: DNA-binding compounds via dye displacement, dose response, artefact control for RAD52 inhibitor project, biochemical, fluorescence polarization, cherry-pick; AC50, µM; 1,000 tested, 8% active; Salmon sperm DNA/acridine orange FP displacement; shares compounds with RAD52 inh;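 active means fitted half-maximal concentration for signal loss at or below twice the highest dose tested, in every separate run, actives reach about 64 µM in these data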
# * marks the source's active call; other numbers are inactive results; i = inactive; · = not tested or not shown; ! = repeats disagree; [ ] = dose if it differs, or a comment.
SMILES,RAD52 inh,RAD54 branch,miR122 inh,NRP1-CendR mod,Glyco luc inh,FID counter,RAD52 DNA ctr
COCCNC(=O)C(=O)c1c(-c2ccccc2)[nH]c2ccccc12,-7,-6,-3,0,1,-6,·
OC1CC2CCC(C1)N2CCCN1c2ccccc2Sc2ccc(Cl)cc21 (configuration not stated),91*,18,-16,15,-7,·,i
C[C@@H]1CCCCO[C@@H](CN(C)S(C)(=O)=O)[C@@H](C)CN([C@H](C)CO)C(=O)c2cc(NC(=O)C3CCCCC3)ccc2O1,-1,1,3[16.7 µM],·,·,·,·
Cc1noc(C)c1C(=O)OC(C)C(=O)Nc1ccc(S(=O)(=O)NC(C)C)cc1 (configuration not stated),·,-1,0,-13,1,-12,·
CCOC(=O)c1c(-c2cccc([N+](=O)[O-])c2)csc1NC(=O)CCCOc1ccccc1,·,·,·,-8,0,-1,·
CN(C)c1ccc(C=c2c3ccccc3n3c2c2c([n+]3C)CCCC2)cc1,89*,·,-17,-3,70*,·,6.9µM*
COc1cc(CN2C[C@@H]3N[C@H](C2)C3c2ccc(-c3ccncc3)cc2)cc(OC)c1 (some centres not stated),11,·,·,·,·,·,·
CCOC(=O)[C@H]1[C@H]2COc3ccc(C)cc3[C@@H]2N2C(=O)c3cc(OC)c(OC)cc3NC(=O)[C@@]12C,17,-1,·,-8,9,·,·
CCCCC(=O)Nc1cc(N(C)C)nc2ccccc12,·,4,2,2,1,24,·
O=C1Nc2cc(C(=O)NCCCN3CCCC3)ccc2S/C1=C/c1cccc(Cl)c1,79*,35,-3,-2,-8,·,i
Oc1ccccc1/C=N/[n+]1ccccc1,58*,-7,4,-10,0,-5,i
COc1ccccc1CNS(=O)(=O)c1ccc(-n2cnnn2)c(C)c1,-5,-14,·,1,-1,-8,·
O=C(C[C@H]1C[C@@H]2c3cc(NC(=O)c4cccnc4)ccc3O[C@@H]2[C@@H](CO)O1)NCc1ccncc1,3,2,6[16.7 µM],·,·,·,·
Cc1cc(C)c2nc(N(CCCN(C)C)C(=O)c3ccc(S(=O)(=O)N4CCCCCC4)cc3)sc2c1,61*,6,3,-10,-5,·,i
CNc1nc(C)c(C(=O)OCc2ccccc2)s1,·,2,-19,6,-5,-11,·
CSc1nc(NCCCN(C)C)c2c3c(sc2n1)CN(C)CC3,77*,·,·,·,·,42*,i
CN(C)CCCN(C(=O)c1cc2cc([N+](=O)[O-])ccc2s1)c1nc2cc3c(cc2s1)OCCO3,51*,-3,·,7,-7,·,i
Nc1ccc(CCn2ccnc2)cc1,51*,4,-3,2,4,-6,i
CC(C)c1ccc(NC(=O)C(c2ccccc2)N2CC(=O)Nc3ccccc32)cc1 (configuration not stated),62*,7,6,-8,-2,-5,i
NCC[C@H]1CC[C@@H](NC(=O)C2CC2)[C@H](CO)O1,-14,·,·,·,·,·,·
Cc1ccc(-c2csc(NC(=O)C[n+]3cc(-c4ccccc4)n4c3CCC4)n2)cc1,50*,11,3,-5,1,28,i
Cc1cc(C)nc(/N=C(\N)Nc2ccc(OCc3ccccc3)cc2)n1,55*,·,·,7,48*,20,i
COc1ccccc1C1NC(=O)NC(C)=C1C(=O)Nc1cccc(C)c1C (configuration not stated),-9,17,-1,1,0,-9,·
CCc1ccc(NC(=S)N2CCCC2)cc1,-2,6,4,-12,-2,-5,·
COc1ccc(S(=O)(=O)N[C@@H]2CC[C@H](CC(=O)NCc3ccccc3F)O[C@H]2CO)cc1,-12,-3,·,·,·,·,·

# High-throughput results as filed in PubChem BioAssay.
